HCV inhibitor = qHTS Assay for Inhibitors of Hepatitis C Virus (HCV); Potency, µM (highest dose often 41.8 µM), most hits filed as inhibitors; 340,000 compounds, 3.4% hits; Huh7.5.1 HCVcc-Cre infection, luciferase reporter, 44 h; AID 651820, 2012; active = well fitted inhibition curve with a large enough effect; inconclusive = small, poorly fitted or top-dose-only effect, or another doubt; inactive = no such curve, though single readings can be large or run the other way
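HCVcc-Cre virus at an moi near 0.5 was added right after compound to cells cultured 4 h from seeding (1,000 cells/well). Luciferase activity was determined 44 h later, 15 min after substrate addition at RT.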
VACV Venus inh = qHTS for Stage-Specific Inhibitors of Vaccinia Orthopoxvirus: Venus Reporter Primary qHTS; Potency, µM (top dose mostly 36.5 µM), actives largely listed as inhibitors; AID 720580, 2013; 330,000 compounds, 0.46% hits; Vaccinia virus Venus reporter expression, fluorescence; calls by dose curve; tested in A549 cells; also: nearly all actives have a fitted effect of over 30% in size
VACV mCherry inh = qHTS for Stage-Specific Inhibitors of Vaccinia Orthopoxvirus: mCherry Reporter Primary qHTS; Potency, µM (top dose mostly 36.5 µM), hits mostly inhibitors; AID 720579, 2013; 310,000 compounds, 0.63% hits; Vaccinia virus mCherry reporter infection, fluorescence; calls by dose curve; tested in A549 cells; also: nearly all actives have a fitted effect of over 35% in size
FMDV inh = High Throughput Screening for Foot and Mouth Disease Virus Antivirals. FMDV antiviral cell-based qHTS. Potency, µM (top dose mostly 57.9 µM), actives largely listed as inhibitors. 410,000 compounds, 1.2% hits. AID 1159524, 2015; calls by dose curve; tested in HEK293T cells; also: read-out not given here; nearly all actives have a fitted effect of over 45% in size
HCMV inh = qHTS Assay for inhibitors of the human cytomegalovirus (HCMV). HFF cells, HCMV-luciferase reporter, 72 h; stronger effect = lower value. activity change, negative = inhibition, % at 57.5 µM. 410,000 compounds, 4.5% hits. AID 1259415, 2018; in the data active = activity change below about -60%; inconclusive = no clear call, values can overlap the other calls; inactive = above about -39%
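Inhibition of viral replication was scored as loss of reporter luminescence in HFFs infected with HCMV-luciferase (MOI 1 PFU/cell) for 72 h; compounds tested at 2 doses, normalized to buffer and Salinomycin controls.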
Each line names hits and unclear results; the compound was inactive in the other large screens. Compounds with a hit are over-represented: about 7.3% of the library has one in this group of screens.

Fc1ccc(-c2nc(-c3c[nH]c4ccccc34)cs2)cc1	none (no result: HCV inhibitor, FMDV inh, HCMV inh)
COc1ccccc1CN(Cc1nc2ccccc2c(=O)[nH]1)S(=O)(=O)c1ccc(C)cc1	HCMV inh -98.6 (no result: FMDV inh)
CCN1C(=O)C(O)(CC(=O)/C=C/C=C/c2ccccc2)c2ccccc21 (configuration not stated)	VACV Venus inh inconclusive, VACV mCherry inh inconclusive
CCCCn1c(N)c(N(CCC(C)C)C(=O)COC(=O)c2ccc([N+](=O)[O-])s2)c(=O)[nH]c1=O	HCV inhibitor inconclusive, VACV Venus inh inconclusive, HCMV inh -95.0
Oc1[nH]c2c(Cl)cc(Cl)cc2c1N=NC(=S)NCC1CCCO1 (configuration not stated)	HCV inhibitor inconclusive, FMDV inh 25.1µM, HCMV inh -68.1
CCOc1ccc(NC(=O)c2cc(S(=O)(=O)N3CCc4ccccc43)ccc2F)cc1	VACV Venus inh inconclusive, VACV mCherry inh inconclusive, HCMV inh inconclusive (no result: HCV inhibitor)
O=[N+]([O-])c1ccc(/C=N/NC(=S)Nc2ccc(Cl)cc2Cl)s1	HCV inhibitor inconclusive, HCMV inh -63.7 (no result: VACV Venus inh, VACV mCherry inh)
COc1ccccc1CCNC(=O)C(=O)NCC(c1cccnc1)N1CCN(c2ccccc2)CC1 (configuration not stated)	FMDV inh inconclusive (no result: HCV inhibitor)
Cc1c(Cl)cccc1NC(=O)Nc1cc(C(C)(C)C)on1	HCV inhibitor 10µM
Nc1nc(-c2cc(O)ccc2[N+](=O)[O-])cc(-c2ccccc2)c1[N+](=O)[O-]	HCV inhibitor inconclusive, HCMV inh -68.9
COc1ccc(CN(C(=O)c2ccccc2F)C2CCS(=O)(=O)C2)cc1 (configuration not stated)	none (no result: HCV inhibitor)
FC(F)Oc1ccc(NC(=S)NCc2ccccc2)cc1	VACV Venus inh inconclusive
Cc1ccc(-n2c(=O)c3c4c(sc3n(CC(=O)c3ccc(Cl)cc3)c2=O)CCC4)cc1C	none (no result: HCV inhibitor)
CC(C)(C)c1nnc(NC(=O)C2CCN(C(=O)c3ccccc3)CC2)s1	none (no result: HCV inhibitor, FMDV inh, HCMV inh)
Cc1cnc(NC(=O)c2cccc(S(=O)(=O)N3CCOCC3)c2)s1	none (no result: VACV Venus inh, VACV mCherry inh)
Cc1[nH]c2ccc(C(=O)Nc3ccncc3)cc2c1C	HCV inhibitor 11µM, HCMV inh -63 (no result: VACV Venus inh, VACV mCherry inh)
C=CCN1C(=O)C(O)(CC(=O)c2ccco2)c2cc(Br)ccc21 (configuration not stated)	HCMV inh -81.8
CCCCN(C(=O)CSc1nnc(-c2ccccc2)n1C)c1c(N)n(Cc2ccccc2)c(=O)[nH]c1=O	none
Cc1cc(NC(=O)c2cc(-c3ccc(F)cc3)on2)nn1Cc1ccc(Cl)cc1	FMDV inh inconclusive (no result: HCV inhibitor)
COc1ccc(NC(=O)c2cccc(Oc3ccc([N+](=O)[O-])cc3Cl)c2)cc1	HCV inhibitor inconclusive, VACV mCherry inh inconclusive, HCMV inh -87
Cc1ccc(N(Cc2cccs2)C(=O)c2ccco2)cc1	none (no result: HCV inhibitor)
CC1(C)SC(=S)N(/N=C/c2ccc(O)cc2)C1N(O)C(=O)Nc1ccc([N+](=O)[O-])cc1 (configuration not stated)	HCV inhibitor inconclusive, VACV Venus inh inconclusive (no result: VACV mCherry inh)
CCCOc1ccc(C2c3c(-c4ccccc4O)n[nH]c3C(=O)N2CCc2ccccc2)cc1OCC (configuration not stated)	VACV Venus inh inconclusive, VACV mCherry inh inconclusive, HCMV inh -90 (no result: HCV inhibitor)
Cn1nnnc1SCC(=O)Nc1ccccc1[N+](=O)[O-]	none (no result: VACV mCherry inh)
CN(CCO)C(=O)c1cn(C2CCN(Cc3ccc4ccccc4c3)CC2)nn1	none (no result: HCV inhibitor, HCMV inh)
CCCCn1c(N)c(N(CCOC)C(=O)CSCc2ccccc2C)c(=O)[nH]c1=O	HCMV inh -96.8
CCOC(=O)N1CCN(CCC(=O)Nc2cccc(F)c2)CC1	none (no result: HCV inhibitor)
COc1ccc(CCNC(=O)CSc2cn(Cc3cccc(C)c3)c3ccccc23)cc1OC	HCV inhibitor 10µM, VACV Venus inh inconclusive, VACV mCherry inh inconclusive
Cc1cc(/C=N/n2c(COc3ccccc3C)nc3ccccc3c2=O)c(O)c([N+](=O)[O-])c1	HCV inhibitor inconclusive, HCMV inh -91.9 (no result: VACV Venus inh, VACV mCherry inh)
CC(C)(CNc1ccc(C(F)(F)F)cc1[N+](=O)[O-])N1CCOCC1	FMDV inh inconclusive, HCMV inh -66.4 (no result: VACV Venus inh, VACV mCherry inh)
CCOc1ccc(NC(=O)Cn2c(=O)n(CC(=O)NCc3ccccc3Cl)c(=O)c3sccc32)cc1	none (no result: HCV inhibitor)
CCN(CC)c1ccc2nc3ccccc3[n+](CC)c2c1	HCV inhibitor 6.3µM, VACV Venus inh inconclusive, FMDV inh 7.9µM (no result: HCMV inh)
O=C(O)C1CCN(S(=O)(=O)c2ccc3[nH]ccc3c2)CC1	none (no result: HCV inhibitor)
Cc1ccc(C(=O)CCNc2ccc(Br)cc2)o1	none
Cc1nc2ccc(NC(=O)c3cc([N+](=O)[O-])cc([N+](=O)[O-])c3Cl)cc2s1	HCV inhibitor 25µM, FMDV inh inconclusive
CCC[C@H]1[C@H](N(C)Cc2cccs2)CC[C@@]23CCCN2C(=O)CCC[C@@H]13	none (no result: HCV inhibitor, VACV Venus inh, VACV mCherry inh, FMDV inh)
COC(=O)C(NC(=O)c1ccc(F)cc1)(Nc1ncc(S(=O)(=O)c2ccc([N+](=O)[O-])cc2)s1)C(F)(F)F (configuration not stated)	HCV inhibitor inconclusive, VACV Venus inh inconclusive, VACV mCherry inh 11.2µM, FMDV inh 12.6µM

Source: PubChem BioAssay
